Source: PubChem BioAssay
Values joined by “and” are separate entries in the source; they are usually repeats but may differ in a detail not shown here. Equal values may be shown once. Active and inactive are the calls of the source.

Key:
Albumin (Bos taurus) = Albumin (Bos taurus) (UniProt P02769); assay: compounds binding labelled BSA control protein – biochemical, small-molecule microarray, Alexa647 label, 635/667 nm fluorescence, artefact control for SMM control protein annotation, profiling panel (AID 1118); conditions: BSA-A647 binding, fluorescence 635 nm, higher = more signal;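 also: score merges 667 nm emission intensity and signal-to-noise per printed compound spot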
[1] = probe aXIP binding to arrayed compounds – biochemical, NeuroSMM set, 635/667 nm fluorescence, primary screen (AID 1119); conditions: small-molecule microarray, higher = more signal, called active from +8 up or from −8 down;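 also: probe is the protein aXip251-270 applied at 1 µg/mL to compound-printed slides; binding of probe to printed compounds measured as 667 nm fluorescence plus signal to noise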
[2] = probe aNOTCH3 binding on compound microarray – biochemical, small-molecule microarray, 635/667 nm fluorescence, primary screen (AID 1120); conditions: higher = more signal;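 also: probe is a biotin-tagged antibody raised against NOTCH3 rather than NOTCH3 protein; score merges spot fluorescence near 667 nm with spot signal to noise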
[3] = probe aNOTCH2 binding on compound microarray – biochemical, small-molecule microarray, 635/667 nm fluorescence, primary screen (AID 1121); conditions: higher = more signal;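 also: score merges feature fluorescence read at 667 nm with its signal to noise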
[4] = target: Carbonic anhydrase 2 (Homo sapiens) (UniProt P00918); assay: compounds binding carbonic anhydrase 2 – biochemical, small-molecule microarray, Alexa647-labelled CAII, profiling panel (AID 1122); conditions: CAII-A647 binding fluorescence, higher = more signal
[5] = COS7 lysate on small-molecule microarray, probe aHis, 635 nm (AID 1123); conditions: COS7 cell lysate, fluorescence, higher = more signal;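 also: z-score combines 667nm fluorescence intensity with signal-to-noise per printed compound spot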
[6] = probe aLAP1 signal on lysate-treated microarray – cell lysate, small-molecule microarray, COS7 lysate, primary screen (AID 1124); conditions: probe aLAP1, fluorescence, higher = more signal;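 also: lysate comes from COS7 cells expressing LAP1 and is applied at 0.3 µg/mL; score merges spot fluorescence near 667 nm with signal-to-noise over triplicate slides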
Sam68 (KHDRBS1) = assay: compounds binding KHDRBS1 protein – biochemical, small-molecule microarray, 635 nm fluorescence, primary screen (AID 1125); conditions: higher = more signal;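 also: score merges 667 nm channel intensity with signal to noise over triplicate slides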
[7] = system: Chordin-like protein 2 (CHRDL2); assay: compounds binding chordin-like 2 – biochemical, small-molecule microarray, 635 nm fluorescence, primary screen (AID 1126); conditions: fluorescence 635 nm, higher = more signal;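 also: printed compound slides probed with Chrdl2 protein at 4 µg/mL for 1 h at 4 C; score merges 667 nm emission intensity with signal to noise over three replicate slides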
[8] = target: Concanavalin-A (Canavalia ensiformis) (UniProt P02866); assay: compounds binding concanavalin A lectin – biochemical, small-molecule microarray, Alexa647 label, 635 nm, artefact control for SMM control protein annotation, primary screen (AID 1127); conditions: ConA-A647 binding fluorescence, higher = more signal;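 also: z combines 667 nm emission intensity with signal-to-noise across three replicate slides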
[9] = compounds binding Alexa647 anti-His antibody – biochemical, small-molecule microarray, 635 nm fluorescence, artefact control for SMM control protein annotation, primary screen (AID 1128); conditions: higher = more signal;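 also: score merges feature fluorescence with signal-to-noise for each printed compound spot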
[10] = system: Human papillomavirus type 1a E7 protein (residues 1-88); assay: HPV1a E7 small-molecule binders, primary screen, biochemical, small-molecule microarray, residues 1-88, 635 nm (AID 1129); conditions: small-molecule microarray binding, fluorescence 635 nm; higher = more signal
[11] = target: Focal adhesion kinase 1 (Homo sapiens) (UniProt Q05397); assay: PTK2 protein binding on printed compound slides – biochemical, small-molecule microarray, 635/667 nm fluorescence, BSA, DTT, primary screen (AID 1130); conditions: 635 nm fluorescence, higher = more signal;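 also: composite of spot emission at 667 nm and signal to noise over triplicate slides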
[12] = system: Fibrinogen (Alexa647-labelled); assay: Alexa647-fibrinogen binding to printed small molecules – biochemical, small-molecule microarray, 635/667 nm fluorescence, artefact control for SMM control-protein annotation, profiling panel (AID 1131); conditions: fibrinogen-A647 binding fluorescence, higher = more signal;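 also: z-score merges 667 nm fluorescence with per-spot signal-to-noise over triplicate slides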
[13] = target: Follistatin (Homo sapiens) (UniProt P19883); assay: FST protein binding to printed compounds – biochemical, small-molecule microarray, 635/667 nm fluorescence, primary screen (AID 1132); conditions: 635 nm fluorescence, higher = more signal
[14] = target: Fibroblast growth factor 2 (Homo sapiens) (UniProt P09038); assay: basic fibroblast growth factor binding to printed compounds – biochemical, small-molecule microarray, 635/667 nm fluorescence, primary screen (AID 1133); conditions: FGF2, fluorescence 635/667, higher = more signal
[15] = JC-1 mitochondrial potential readout, lung cancer cells – cell-based, A549, JC-1 fluorescence, basal, 24 h, 100 nL, profiling panel (AID 1138); conditions: higher = more signal;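 also: A549 lung adenocarcinoma cells under basal conditions with no added stimulus; test concentration not given here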
Lefty1 = Lefty1 protein binding to printed compounds – biochemical, small-molecule microarray, 635/667 nm fluorescence, primary screen (AID 1139); conditions: fluorescence 635/667, higher = more signal
[16] = system: wheat germ agglutinin (Triticum aestivum), Alexa647-labelled; assay: Alexa647-WGA lectin binding to printed small molecules – biochemical, small-molecule microarray, 635/667 nm fluorescence, artefact control for SMM control-protein annotation, profiling panel (AID 1140); conditions: WGA-A647 binding, 635 nm fluorescence, higher = more signal;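 also: score merges 667 nm feature emission with signal to noise over triplicate slides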
[17] = target: Luciferin 4-monooxygenase (Photinus pyralis) (UniProt P08659); assay: inhibition of purified Photinus pyralis luciferase – biochemical, luminescence, purified enzyme, 2006 set, primary screen (AID 1141); conditions: purified firefly luciferase, SteadyGlo luminescence, 30 min; higher = more signal, called active from +8 up or from −8 down;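 also: cell-free assay with purified firefly luciferase at 100 ng per well in PBS; test concentration not given here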
Chain of Luciferin 4-monooxygenase (Photinus pyralis) (P08659 whole entry, looked up): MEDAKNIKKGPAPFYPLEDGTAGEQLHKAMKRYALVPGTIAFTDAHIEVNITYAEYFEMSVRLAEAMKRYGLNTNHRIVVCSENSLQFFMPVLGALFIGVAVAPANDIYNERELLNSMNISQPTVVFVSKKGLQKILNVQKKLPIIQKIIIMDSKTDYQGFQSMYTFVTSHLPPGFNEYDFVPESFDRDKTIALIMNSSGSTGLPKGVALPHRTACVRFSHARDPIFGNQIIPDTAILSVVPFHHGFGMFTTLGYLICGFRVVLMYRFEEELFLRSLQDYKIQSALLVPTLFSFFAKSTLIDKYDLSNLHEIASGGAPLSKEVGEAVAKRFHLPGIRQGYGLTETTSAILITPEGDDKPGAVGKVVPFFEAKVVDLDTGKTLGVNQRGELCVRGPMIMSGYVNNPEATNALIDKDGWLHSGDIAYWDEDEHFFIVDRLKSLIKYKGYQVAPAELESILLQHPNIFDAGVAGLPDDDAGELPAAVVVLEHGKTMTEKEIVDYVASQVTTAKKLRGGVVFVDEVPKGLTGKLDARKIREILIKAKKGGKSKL

Chain of Focal adhesion kinase 1 (Homo sapiens) (Q05397 whole entry, looked up): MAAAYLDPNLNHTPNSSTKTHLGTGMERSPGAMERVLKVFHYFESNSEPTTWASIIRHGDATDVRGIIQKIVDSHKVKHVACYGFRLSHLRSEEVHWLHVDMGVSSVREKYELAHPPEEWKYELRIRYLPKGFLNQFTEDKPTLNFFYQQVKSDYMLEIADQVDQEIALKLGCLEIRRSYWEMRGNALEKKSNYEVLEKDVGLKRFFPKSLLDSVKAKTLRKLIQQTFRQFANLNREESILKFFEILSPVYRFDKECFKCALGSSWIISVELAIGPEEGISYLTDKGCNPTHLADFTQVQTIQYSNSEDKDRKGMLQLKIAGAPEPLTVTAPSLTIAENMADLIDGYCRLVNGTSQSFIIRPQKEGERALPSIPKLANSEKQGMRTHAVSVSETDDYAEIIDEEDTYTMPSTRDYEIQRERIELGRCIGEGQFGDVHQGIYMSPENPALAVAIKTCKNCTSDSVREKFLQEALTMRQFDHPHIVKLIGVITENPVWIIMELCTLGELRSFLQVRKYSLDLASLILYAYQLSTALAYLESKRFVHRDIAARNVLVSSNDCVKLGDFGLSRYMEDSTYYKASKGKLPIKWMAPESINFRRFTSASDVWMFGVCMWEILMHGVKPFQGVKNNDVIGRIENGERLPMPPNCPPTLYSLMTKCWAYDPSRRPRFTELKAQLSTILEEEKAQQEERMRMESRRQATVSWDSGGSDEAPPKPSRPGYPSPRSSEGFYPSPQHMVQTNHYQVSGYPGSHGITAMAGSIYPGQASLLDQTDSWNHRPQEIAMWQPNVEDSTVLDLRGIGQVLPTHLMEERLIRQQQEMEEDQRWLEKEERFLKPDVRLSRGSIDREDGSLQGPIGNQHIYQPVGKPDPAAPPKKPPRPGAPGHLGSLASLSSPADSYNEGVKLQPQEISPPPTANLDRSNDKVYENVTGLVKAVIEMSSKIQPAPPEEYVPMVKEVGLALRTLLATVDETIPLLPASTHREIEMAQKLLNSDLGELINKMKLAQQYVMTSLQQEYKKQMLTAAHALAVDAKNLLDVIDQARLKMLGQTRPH
Chain of Fibroblast growth factor 2 (Homo sapiens) (P09038 whole entry, looked up): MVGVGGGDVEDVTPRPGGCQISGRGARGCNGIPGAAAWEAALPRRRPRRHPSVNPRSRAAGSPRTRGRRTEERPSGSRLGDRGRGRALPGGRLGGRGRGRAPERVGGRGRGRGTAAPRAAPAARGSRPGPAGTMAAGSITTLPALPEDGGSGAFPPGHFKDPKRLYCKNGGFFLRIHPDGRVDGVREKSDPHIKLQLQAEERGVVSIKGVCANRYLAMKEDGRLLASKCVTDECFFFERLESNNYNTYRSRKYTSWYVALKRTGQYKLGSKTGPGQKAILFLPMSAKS
Chain of Concanavalin-A (Canavalia ensiformis) (P02866 whole entry, looked up): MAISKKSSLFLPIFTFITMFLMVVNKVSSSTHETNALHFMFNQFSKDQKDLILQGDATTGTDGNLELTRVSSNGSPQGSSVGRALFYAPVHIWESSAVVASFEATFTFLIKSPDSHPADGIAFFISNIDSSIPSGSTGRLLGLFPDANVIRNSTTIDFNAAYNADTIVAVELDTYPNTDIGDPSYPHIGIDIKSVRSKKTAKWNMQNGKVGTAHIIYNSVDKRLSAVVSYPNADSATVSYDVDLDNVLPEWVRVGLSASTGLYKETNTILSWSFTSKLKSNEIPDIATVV
Chain of Albumin (Bos taurus) (P02769 whole entry, looked up): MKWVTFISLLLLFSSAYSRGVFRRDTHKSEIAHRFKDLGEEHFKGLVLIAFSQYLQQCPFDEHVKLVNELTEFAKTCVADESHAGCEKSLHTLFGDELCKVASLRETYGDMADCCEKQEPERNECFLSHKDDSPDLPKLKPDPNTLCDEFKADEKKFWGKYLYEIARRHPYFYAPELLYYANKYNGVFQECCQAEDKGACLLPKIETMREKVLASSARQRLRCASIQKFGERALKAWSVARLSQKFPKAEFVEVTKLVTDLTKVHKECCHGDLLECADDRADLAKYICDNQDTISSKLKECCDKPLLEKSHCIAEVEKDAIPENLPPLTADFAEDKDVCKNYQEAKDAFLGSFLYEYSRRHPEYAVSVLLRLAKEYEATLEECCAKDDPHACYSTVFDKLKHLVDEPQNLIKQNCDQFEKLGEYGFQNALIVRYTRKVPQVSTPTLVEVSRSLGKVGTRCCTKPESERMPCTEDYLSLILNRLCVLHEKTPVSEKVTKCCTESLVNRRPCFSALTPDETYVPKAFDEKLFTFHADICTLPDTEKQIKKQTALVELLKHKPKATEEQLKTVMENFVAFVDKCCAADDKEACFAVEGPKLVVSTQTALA
Chain of Follistatin (Homo sapiens) (P19883 whole entry, looked up): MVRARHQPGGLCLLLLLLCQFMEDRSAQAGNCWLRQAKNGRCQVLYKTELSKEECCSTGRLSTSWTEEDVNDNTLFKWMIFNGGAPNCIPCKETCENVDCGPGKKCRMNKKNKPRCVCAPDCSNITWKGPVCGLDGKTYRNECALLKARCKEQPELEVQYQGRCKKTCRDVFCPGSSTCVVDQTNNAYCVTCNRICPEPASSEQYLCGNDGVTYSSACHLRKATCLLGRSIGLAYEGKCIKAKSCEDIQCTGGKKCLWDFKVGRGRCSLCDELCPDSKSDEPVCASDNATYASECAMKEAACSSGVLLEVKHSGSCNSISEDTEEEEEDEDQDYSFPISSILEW

Compound	composite z-score (Albumin (Bos taurus))	composite Z-score [1]	composite z-score [2]	composite z-score [3]	composite z-score [4]	composite z-score [5]	composite z-score [6]	composite z-score (Sam68 (KHDRBS1))	composite z-score [7]	composite z-score [8]	composite z-score [9]	composite z-score [10]	composite z-score [11]	composite z-score [12]	composite z-score [13]	composite z-score [14]	z-score [15]	composite z-score (Lefty1)	composite z-score [16]	z-score [17]
CCCNC(=O)OC[C@H]1O[C@H](CCON=C(C)CCN2CCc3nc(-c4ccccc4)c(-c4ccccc4)cc3C2)C=C[C@@H]1Oc1ccc(OC)cc1	0.216	0.126 (inactive)	0.0179	-0.108	-0.0398	0.73	0.354	0.389	-0.273	0.472	1.29	0.0969	0.301	0.283	0.295	0.279	1.87	0.236	0.356	-0.076 (inactive)
C=C[C@H](C)[C@@H](O)c1ccc(OCCO)cc1	0.746 and -0.0233	-0.288 (inactive) and -0.162 (inactive)	-0.494 and -0.481	-0.238 and -0.14	0.743 and 0.6	-0.135 and -0.25	-1.16 and -0.0942	-1.42 and -0.873	-1.32 and -0.668	-1.1 and -0.494	-0.419 and 0.713	-1.38 and -0.449	-0.996 and -0.139	-1.48 and 0.462	0.42 and 0.345	0.036 and -0.488	-0.459 and 1.14	-0.931 and 0.134	-0.449 and 0.106	-3.17 (inactive) and -4 (inactive)
CC(C)[Si]1(C(C)C)OCc2cc(CCCc3cc4c(c(CCc5ccccc5)n3)[Si](C(C)C)(C(C)C)OC4)nc(CCc3ccccc3)c21	-1.72 and -0.26	-0.436 (inactive) and -0.38 (inactive)	-0.124 and -0.0578	-0.125 and -0.108	-0.139 and 0.0411	0.002 and 0.081	0.485 and 0.0666	0.23 and 0.716	-0.126 and 0.424	-1.42 and 0.124	-0.779 and 0.0773	-0.265 and 0.56	-0.293 and -0.0124	-0.551 and 0.0539	-0.43 and 0.238	-0.0119 and 0.483	0.627 and 0.00206	-0.11 and 0.41	-1.24 and -0.214	-1.11 (inactive) and 0.714 (inactive)
COC(=O)C1=C(C)N(Cc2ccccc2)C2=C(C(C)=O)[C@H](c3ccccc3)[C@@](O)(C(=O)OC)C(=O)N2[C@@H]1c1ccccc1	0.695 and -0.583	0.124 (inactive) and 0.115 (inactive)	-0.0362 and -0.182	-0.0907 and -0.124	0.301 and -0.459	0.275 and -0.666	-0.209 and -0.312	1.17 and -1.23	0.564 and 0.437	0.365 and -0.139	0.313 and -0.605	1.06 and -0.558	0.113 and -0.651	0.963 and 0.0691	0.764 and -0.238	0.745 and 0.282	3.76 and 1.44	0.638 and -0.0574	0.493 and -0.348	-1.12 (inactive) and -2.89 (inactive)
COC(=O)C1=C(C)N(Cc2ccccc2)[C@]23O[C@](C(=O)OC)(C(=O)N2[C@@H]1c1ccccc1)[C@@H](C(=O)OC)[C@H]3C(=O)OC	0.0583 and -0.396	-0.179 (inactive) and -0.813 (inactive)	-0.0947 and -0.0892	-0.165 and -0.106	0.266 and -0.244	0.189 and -0.172	-0.429 and -0.258	-0.192 and 0.227	-0.34 and 0.406	-1.07 and 0.249	0.297 and 1.07	-0.813 and 0.143	-0.277 and 0.2	-2.79 and -0.188	-0.998 and 0.452	-0.179 and 0.403	0.604 and 0.301	-0.625 and 0.747	0.753 and -0.487	-0.781 (inactive) and -1.8 (inactive)
C=C[C@H](OC)[C@@H](O)c1ccc(O)c(F)c1	0.0861 and -0.58	-0.244 (inactive) and 0.209 (inactive)	-0.592 and -0.454	-0.239 and -0.225	0.274 and -0.771	-0.541 and -0.37	-0.474 and -0.637	-1.1 and -1.43	-2.38 and -1.91	-1.97 and -1.23	-0.876 and -0.764	-1.22 and -1.21	-0.918 and -0.807	-2.91 and -1.06	-1.25 and -1.48	-0.826 and -1.47	-0.547 and -0.0182	-2.23 and -1.28	-1.47 and 0.129	-0.173 (inactive) and -0.446 (inactive)
COC(=O)C1=C(C)N(Cc2ccccc2)C2=C(C(=O)c3ccccc3)[C@H](c3ccccc3)[C@@](O)(C(=O)OC)C(=O)N2[C@@H]1c1ccccc1	0.388 and 0.0897	-0.174 (inactive) and -0.441 (inactive)	0.177 and -0.0265	0.0929 and -0.171	0.0303 and -0.0063	-0.224 and 0.306	0.0568 and 0.016	0.928 and 0.821	0.275 and 0.455	0.914 and 0.37	0.326 and -0.476	0.477 and 0.778	0.0825 and 1.11	0.435 and -0.0657	0.526 and 0.424	0.442 and 0.433	0.722 and 0.241	0.571 and 0.636	0.419 and -0.0152	-1.49 (inactive) and -0.0191 (inactive)
COC(=O)c1c2oc(c1C(=O)OC)C(=O)N[C@@H](Cc1ccccc1)Cn1cc(nn1)C1(CCCCC1)NC(=O)N[C@H](CO)CC2	-0.14 and 0.517	0.167 (inactive) and 0.77 (inactive)	0.13 and 0.0613	0.0165 and -0.0761	0.713 and -0.0749	1.72 and 0.833	0.376 and 0.0667	1.08 and 0.939	0.518 and 0.124	0.634 and 0.427	2.15 and -0.277	1.09 and 0.558	0.105 and 0.0367	1.01 and 0.223	1.38 and 0.484	1.41 and 0.184	1.53 and 3.28	0.956 and 0.506	0.462 and -0.0588	-1.19 (inactive) and -0.739 (inactive)
CC(CO)N1C(=O)[C@@H]2C3C(=O)OCCC=C[C@H]3OC23C=CCN(c2ccc4ccccc4c2)C(=O)[C@@H]13 (stereo not given in full)	-0.452 and 0.947	-0.862 (inactive) and 0.322 (inactive)	-0.1 and -0.498	-0.14 and -0.299	0.838 and 0.84	0.506 and 0.368	0.697 and 0.476	0.31 and -0.264	-0.937 and -1.09	0.0026 and -0.279	0.62 and 1.59	-0.203 and -0.362	-0.192 and 0.525	-0.986 and -1.18	-0.0475 and -0.0413	-1.53 and -0.879	0.638 and 0.972	-0.0302 and -0.337	-0.388 and 0.771	-0.618 (inactive) and -0.657 (inactive)
